Where “and” joins values, the source holds several entries; their conditions need not be identical. Equal entries are not always repeated. Inconclusive results are not listed. Entries that show only a call come without a potency. The source holds several records for some structures; these can differ, active in one and inactive in another. Calls of active or inactive are those of the source. Calls come from the whole dose curve; as a rule, active = well fitted inhibition curve with a large enough effect; inconclusive = small, poorly fitted or top-dose-only effect; inactive = flat fitted curve, though single readings scatter.
Potency is the fitted concentration of half-maximal effect.

This experiment concerns MCC-26. The experiment is described as follows: qHTS assay to identify novel small-molecules to repurpose for Merkel cell carcinoma treatment (AID 1296009). Note: nearly all actives have a fitted effect of over 60% in size. The settings on record: MCC and control cell lines, CellTiter-Glo viability, 72 h; series mostly up to 46 µM. An excerpt: MCC is a rare and aggressive neuroendocrine skin cancer with limited treatment options. Approximately 80% of MCCs have the Merkel cell polyomavirus (MCPyV) DNA integrated into the host genome (virus-positive: VP-MCC) and viral oncogenes drive oncogenesis. The remaining MCCs are virus-negative (VN-MCC) and are caused by UV mutagenesis. To identify novel treatments for VP-MCC and/or VN-MCC we screened three VP-MCC cell lines (WAGA, MKL-1, MKL-2), three VN-MCC cell lines (MCC-13, MCC-26, UISO), and four immortalized, non-transformed control cell lines (HaCaT, HEK293T, CRL7250, NIH-3T3) against ~2,400 compounds in the NCGC Pharmaceutical Collection (NPC) and ~1,900 compounds in the Mechanism Interrogation PlatE (MiPE). Using cell viability as a readout (CellTiter-Glo assay) we found both overlapping and distinct drugs that can be repurposed for the treatment of VP-MCC and VN-MCC.
A high-throughput screen was conducted in 1536-well white flat bottom plates (Corning) on a Kalypsys robotic system. Cell lines WAGA, MKL-1, MKL-2, MCC-13, MCC-26, UISO, HaCaT, HEK293T, CRL7250, and NIH-3T3 were screened against 2 small molecule annotated drug libraries NPC and MIPE in dose response (8 and 11 pt. respectively) measuring cell viability after 72 hours of incubation. […] A 1,536 pintool (Kalypsys) was used to transfer 23 nL of compound in DMSO to the 1,536-well assay plates. After 72 hr incubation at 37 degree celsius, 2.5 uL of CellTiter-Glo (Promega) was dispensed into each well using a BiorapTR. Plates were incubated at room temperature for 10 min, transferred to a ViewLux (PerkinElmer) and the luminescence was recorded using an exposure time of 2 seconds. Relative luminescence units (RLUs) were normalized to in-plate controls (no cells as a positive (cytotoxicity) control, DMSO as negative control) and the normalized data was processed using NCATS in-house software.
Regarding `COc1ncnc(NS(=O)(=O)c2ccc(N)cc2)c1OC`, the Potency result is “inactive”.
As for `CNNCc1ccc(C(=O)NC(C)C)cc1`, the entry is “inactive”; as for `O=NN(CCCl)C(=O)NC1CCCCC1`, “inactive”.
As for `Nc1nc(F)nc2c1ncn2[C@@H]1O[C@H](CO)[C@@H](O)[C@@H]1O`, the Potency result is “inactive and 2.09 µM (active)”.
As for `CC(C)C1CCC(C(=O)N[C@H](Cc2ccccc2)C(=O)O)CC1` (stereo not given in full), the entry is “inactive”; as for `CCN(C)C(=O)Oc1cccc([C@H](C)N(C)C)c1`, “inactive”; as for `CCOC(=O)[C@H](CCc1ccccc1)N[C@H]1CS[C@H](c2cccs2)CN(CC(=O)O)C1=O`, “inactive”.
For `Cc1noc(NS(=O)(=O)c2ccc(N)cc2)c1C`, the Potency result was “inactive”.
In the case of `OCc1ccc(-c2nn(Cc3ccccc3)c3ccccc23)o1`, the Potency result was “inactive”.
Take `CCn1cc(C(=O)O)c(=O)c2cc(F)c(N3CCNCC3)nc21`: the Potency result is “inactive”.
Take `CC(C)Cn1cnc2c(N)nc3ccccc3c21`: the Potency entry was “inactive”.
Consider `Nc1nc(N)c2nc(CNc3ccc(C(=O)NC(CCC(=O)O)C(=O)O)cc3)cnc2n1` (stereo not given), for which the Potency result was “inactive”.
In the case of `CC(C)NCC(O)c1ccc(NS(C)(=O)=O)cc1` (stereo not given) it was “inactive”; in that of `CN(C)c1ccc(C(=C2C=CC(=[N+](C)C)C=C2)c2ccc(N(C)C)cc2)cc1`, 7.5 µM (active) and 4.69 µM (active).
In the case of `Cc1oc(=O)oc1CN1CCN(c2cc3c(cc2F)c(=O)c(C(=O)O)c2n3C(C)S2)CC1` (stereo not given), the Potency result was “inactive”.
With `COc1cnc(NS(=O)(=O)c2ccc(N)cc2)nc1`, the Potency result is “inactive”.
With `O=C(N[C@H](CO)[C@H](O)c1ccc([N+](=O)[O-])cc1)C(Cl)Cl`, the Potency result was “inactive”.
In the case of `Cc1cccc(N(C)C(=S)Oc2ccc3ccccc3c2)c1` it was “inactive”; in that of `COc1ccccc1OCC(O)COC(N)=O` (stereo not given), “inactive”; in that of `CC(=O)CC(c1ccccc1)c1c(O)c2ccccc2oc1=O` (stereo not given), “inactive”.
As for `C[C@@H](CN1CC(=O)NC(=O)C1)N1CC(=O)NC(=O)C1`, the entry is “inactive”.
In the case of `Cc1ccnc2c1NC(=O)c1cccnc1N2C1CC1` it was “inactive”; in that of `O=C(O)c1ccc(-n2nc(-c3ccccc3O)nc2-c2ccccc2O)cc1`, “inactive”.
On to `CC(N)C12CC3CC(CC(C3)C1)C2` (stereo not given), for which the Potency result is “inactive”.
Regarding `C[C@@H]1CN(c2c(F)c(N)c3c(=O)c(C(=O)O)cn(C4CC4)c3c2F)C[C@H](C)N1`, the Potency result is “inactive”.
As for `CC(C)(C#N)c1cc(Cn2cncn2)cc(C(C)(C)C#N)c1`, the Potency result is “inactive”.
As for `Cc1ccc(S(=O)(=O)N[C@@H](Cc2ccccc2)C(=O)CCl)cc1`, the entry is “inactive”; as for `Nc1ccc(S(=O)(=O)Nc2ccccn2)cc1`, “inactive”; as for `O=C(NCC1CN(c2ccc(N3CCOCC3=O)cc2)C(=O)O1)c1ccc(Cl)s1` (stereo not given), “inactive”.
Take `C[C@]12C=CC(=O)C=C1CC[C@@H]1[C@@H]2C(=O)C[C@@]2(C)[C@H]1CC[C@]2(O)C(=O)CO`: the Potency entry was “inactive”.
In the case of `CCCc1cc(C(N)=S)ccn1` it was “inactive”.
Turning to `O=C(O)c1cn(C2CC2)c2cc(N3CCNCC3)c(F)cc2c1=O`, the Potency entry is “inactive”.
For the compound `COc1cc2ncnc(Nc3cccc(Cl)c3)c2cc1OC`, the Potency entry is “inactive”.
As to `CCN[C@H]1C[C@H](C)S(=O)(=O)c2sc(S(N)(=O)=O)cc21`, the Potency entry was “inactive”.
In the case of `CC(C)OC(=O)C(C(=O)OC(C)C)=C1SC=CS1` it was “inactive”; in that of `COc1cc2nc(N3CCCN(C)CC3)nc(NC3CCN(Cc4ccccc4)CC3)c2cc1OC`, 23.5 µM (active); in that of `CCN(CC)CC#CCOC(=O)C(O)(c1ccccc1)C1CCCCC1` (stereo not given), “inactive”.
As to `O=c1cc(O)c(Cl)c[nH]1`, the Potency result was “inactive”.
In the case of `C#CCN[C@@H]1CCc2ccccc21` it was “inactive”; in that of `N[C@@H](C(=O)N[C@@H]1C(=O)N2C(C(=O)O)=C(Cl)CS[C@H]12)c1ccccc1`, “inactive”.
